# System: gramicidin D channels in DC22:1PC lipid vesicles (bilayer-modifying potency)
# Assay: initial Tl+ fluorescence quench rate relative to no-drug control (NormRate, gramicidin monomer-dimer shift) (ratio (fold of control)); higher = stronger bilayer-modifying effect (equilibrium shifted toward conducting dimers), active = 1.5 or more
# Conditions: 10 µM; lipid concentration 50 µM; temperature: 25 °C
# Method: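 Stopped-flow fluorescence quench assay: ANTS-loaded DC22:1PC large unilamellar vesicles doped with gramicidin D (1:2000), 50 µM lipid, equilibrated 10 min with 10 µM drug (0.1% DMSO), mixed with Tl+ quench buffer at 25°C. Initial quench rate (Tl+ influx) was fitted with a modified stretched exponential and normalised to the no-drug control rate (NormRate); duplicates from two independent LUV preparations (triplicates for 7 drugs).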
row,SMILES,initial Tl+ fluorescence quench rate
1,O=S(=O)(c1ccc(Cl)cc1)N1CCN(C(=S)NCc2ccco2)CC1,1.54 (active)
2,CS(=O)(=O)c1ccc(C(=O)N(C[C@H]2CCCO2)c2nc3ccccc3s2)cc1[N+](=O)[O-],2.09 (active)
3,NCC[C@H](O)C(=O)N[C@@H]1C[C@H](N)[C@@H](O[C@H]2O[C@H](CN)[C@@H](O)[C@H](O)[C@H]2O)[C@H](O)[C@@H]1O[C@H]1O[C@H](CO)[C@@H](O)[C@H](N)[C@H]1O,1.02 (inactive)
4,COc1ccc(Cn2cnc3c(-c4ccco4)nc(Cl)nc32)cc1,1.59 (active)
5,N#Cc1ccc(-c2ccc(OCC(N)=O)cc2)cc1,1.06 (inactive)
6,Nc1ncc(-c2cn[nH]c2)cc1-c1nc2cc(Cl)cnc2[nH]1,1.08 (inactive)
7,COc1ccc(S(=O)(=O)Nc2ccc(CN3CCN(C(=O)c4cccc(C#N)c4)CC3)cc2)cc1,1.41 (inactive)
8,O=C(OCc1ccccc1)N1CCC(c2cc(-c3ccncc3)c(-c3ccc(F)cc3)[nH]2)CC1,2.36 (active)
9,COc1cccc(NC(=O)c2c(NC(=O)c3cccnc3)sc3c2CCC3)c1,1.55 (active)
10,FC(F)(F)c1ccc(N(c2cccnc2)C2CCN(c3ccc(C(F)(F)F)cn3)CC2)cc1,1.56 (active)
11,CCCCN(CCCC)c1c(C#N)cc(S(=O)(=O)Nc2ccccc2)cc1C#N,1.1 (inactive)
12,Cc1cccc(Cn2ccc(NC(=O)c3ccc4c(c3)OCO4)n2)c1,1.35 (inactive)
13,CC[C@H](CO)NCCN[C@H](CC)CO,1.02 (inactive)
14,CC(C)n1nc(-c2cc3c(Cl)cccc3[nH]2)c2c(N)ncnc21,3.74 (active)
15,Cc1nn(C)cc1[C@H](C)Nc1nncc(-c2ccc(C(F)(F)F)cc2)n1,1.93 (active)
16,CCCn1c(CNc2ccccc2O)nc2ccccc21,1.05 (inactive)
17,Nc1ncnc2c1ncn2C[C@@H](O)[C@@H](O)C(=O)O,1.05 (inactive)
18,N#Cc1nc(-c2ccccc2F)oc1NCCc1ccccc1,1.04 (inactive)
19,COc1ccc(CCN2CCC(NCc3cccc(N(C)C)c3)CC2)cc1,1.07 (inactive)
20,CCN(CC)S(=O)(=O)c1ccc(C(=O)Nc2cc(C)nn2-c2nc(C)c(C)c(=O)[nH]2)cc1,1.57 (active)

row,SMILES,initial Tl+ fluorescence quench rate
1,CCC(=O)Nc1ccccc1C(=O)Nc1ccccn1,1.12 (inactive)
2,N[C@H](CC(=O)c1ccc(Cl)cc1Cl)C(Cl)(Cl)Cl,1.12 (inactive)
3,CC[C@H](Sc1nc2ccccc2o1)C(=O)Nc1nnc(C)s1,1.3 (inactive)
4,Cc1cc(C)n2nc(C(=O)Nc3cc(C(F)(F)F)ccc3N3CCOCC3)nc2n1,1.17 (inactive)
5,Brc1c(-c2ccc3c(c2)OCO3)nc2ncccn12,1.12 (inactive)
6,Cc1nnc(NC(=O)c2cn(-c3ccccc3)nc2-c2ccccc2C)o1,1.02 (inactive)
7,CCCCS(=O)(=O)Nc1ccc2cnn(C)c2c1,1.36 (inactive)
8,O=C(Nc1c(O)cccc1-c1nc2c(C(=O)O)cccc2o1)c1cc(-c2ccccc2)on1,1.35 (inactive)
9,COc1cc(-c2cc(-c3ccc(S(C)(=O)=O)cc3)cnc2N)ccc1O,1.09 (inactive)
10,CCc1nc2ccccc2n1C[C@H](O)COc1cc(C)ccc1Cl,2.91 (active)
11,CC(=O)NC[C@H]1CN(c2ccc(-c3ccc(CNCc4cn[nH]n4)cc3)c(F)c2)C(=O)O1,1.37 (inactive)
12,Nc1nccc2ccc(-c3ccc4nccn4c3)cc12,1.17 (inactive)
13,Cc1cc(C)c2cc(C(=O)NC3CCCCCCC3)[nH]c2c1,1.78 (active)
14,CN1CCN(S(=O)(=O)c2ccc(-c3ccc4c(Nc5ccc6nn[nH]c6c5)ccnc4c3)cc2)CC1,1.28 (inactive)
15,O=C(NCCN1CCCC1)c1cc(NCCCCN2CCC(F)(F)CC2)nc2ccc(Cl)cc12,1.92 (active)
16,CCN(CC)C(=O)N1CCN(C)CC1,1.1 (inactive)
17,C[C@@H](Oc1ccccc1)C(=O)Nc1nc(-c2ccccn2)cs1,1.29 (inactive)
18,COc1ccc(C2(C(=O)Nc3ccc(Br)cc3)CCCC2)cc1,1.14 (inactive)
19,Cc1ccc(S(=O)(=O)Nc2ccc(CN3CCN(C(=O)c4cccc(C#N)c4)CC3)cc2)cc1,1.5 (active)
20,COc1cncc(-c2cncc(N3CCN(c4ccncc4)CC3)n2)c1,1.11 (inactive)
